# Assay outcomes: PubChem BioAssay, several laboratories
# ERa SRC1 inh: ER-alpha (human) coactivator binding inhibition. 86,000 compounds, 1.7% hits. AID 629. inhibition, % at 25.6 µM. P03372. TR-FRET ER-alpha LBD / SRC-1 peptide, estradiol-bound; in the data active = inhibition above about 50%;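 also: 0% = receptor plus peptide control and 100% = peptide only without receptor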
# ERb coact inh: ER-beta (human) coactivator binding inhibition. Q92731. TR-FRET ER-beta LBD / SRC1-Cy5 peptide binding; receptor agonist-loaded with 1 µM estradiol. inhibition, % at 25.6 µM. 86,000 compounds, 1.3% hits. AID 633;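 active = compounds whose percent inhibition of the receptor-coactivator binding signal exceeds about 50% in the single-dose screen, limit read from the data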;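 also: 0% = receptor plus peptide wells without compound and 100% = peptide-only wells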
# Target sequence (Q92731 whole entry, looked up, the tested form may be a part): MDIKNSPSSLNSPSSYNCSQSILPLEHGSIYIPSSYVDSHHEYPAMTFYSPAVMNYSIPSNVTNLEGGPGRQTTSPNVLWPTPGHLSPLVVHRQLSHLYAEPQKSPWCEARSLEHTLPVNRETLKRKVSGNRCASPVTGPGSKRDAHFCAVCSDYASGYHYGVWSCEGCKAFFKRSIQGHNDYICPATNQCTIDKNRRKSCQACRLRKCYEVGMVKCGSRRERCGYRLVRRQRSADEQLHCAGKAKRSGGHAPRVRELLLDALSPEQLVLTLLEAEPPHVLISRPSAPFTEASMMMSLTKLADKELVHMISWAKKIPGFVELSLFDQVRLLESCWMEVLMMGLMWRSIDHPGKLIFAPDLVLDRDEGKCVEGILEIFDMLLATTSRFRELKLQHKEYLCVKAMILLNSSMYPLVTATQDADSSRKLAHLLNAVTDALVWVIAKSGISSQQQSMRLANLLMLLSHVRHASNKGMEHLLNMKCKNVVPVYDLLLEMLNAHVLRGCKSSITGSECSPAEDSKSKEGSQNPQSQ
# ERa coact pot: enhances coactivator binding to human estrogen receptor alpha; TR-FRET ERalpha-LBD/SRC-Cy5 coactivator binding, 2 h; 100 = basal binding, no effect; coactivator binding (% of control), % at 25.6 µM; P03372; 86,000 compounds, 1.3% hits; in the data active = activity above about 200%;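 also: binding measured in presence of low estradiol as agonist stimulus; 0% = peptide alone without receptor and 100% = receptor with peptide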
# MRP resist rev: MRP-mediated drug resistance reversal; differential viability (reversal), % at 10 µM; AID 602; H69AR cells + 2 uM doxorubicin, CellTiter-Glo, 72 h; 85,000 compounds, 0.04% hits;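 active = viability drop by adding the cancer drug above about 55%, with treated viability meeting a 40% cutoff, limit read from the data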;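 also: viability without doxorubicin minus viability with 2 µM doxorubicin for each compound; larger differential means the compound sensitizes cells more to doxorubicin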
# MRP-1 activ: activators of MRP-1; H69AR cells + doxorubicin, viability rescue, CellTiter-Glo; viability increase, % at 10 µM; 140,000 compounds, 0.61% hits;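 active = viability gain under doxorubicin at or above a set limit, the compound median plus 3 SD, cut at about 4.7% in these data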;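 also: MRP-1 overexpressing cells given doxorubicin 25 µM after compound pretreatment; 18-22 h compound pretreatment then 72 h with doxorubicin before readout; 0% = doxorubicin-only wells and 100% = vehicle-treated cells without doxorubicin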
# Numbers without * were called inactive; x = not tested or not shown; [ ] = remark or other dose. Most compounds without a hit are left out; they make up all but 2.7% or so of the library.
SMILES,ERa SRC1 inh,ERb coact inh,ERa coact pot,MRP resist rev,MRP-1 activ
O=C(NCCc1ccc2c(c1)OCCO2)c1cc(F)cc(F)c1,x,x,x,x,4.7*
COc1cc2[nH]c3c(N4CCN(c5ccccn5)CC4)ncnc3c2cc1OC,-1.4,6.2,675.8*[fluorescence artefact?],-1.1,-2.9
Cc1ccc2c(c1)N(CC(=O)NC1CCC(C)CC1)C(=O)CO2 (centres undefined),3.0,-4.3,119.6,9.9,-1.2
CC1(C)Cc2ccccc2-c2nnc(SCC(=O)Nc3nc4ccccc4s3)n21,55.7*[fluorescence artefact?],15.5,144.2,8.5,-0.1
Brc1ccc(-c2nnc3n2CCCCC3)cc1,16.8,-2.1,99.5,0.2,0.1
Cc1ccc(C(C)C)c(OCCNc2nc3c(c(=O)n(C)c(=O)n3C)n2C)c1,-9.5,-4.0,116.5,9.4,x
O=C(COc1ccc(Cl)cc1)NCc1nnc(SCC(=O)NCc2ccc3c(c2)OCO3)o1,11.2,-16.8,110.6,8.1,5.8*
COc1ccc(-c2nc(C(N)=O)c3[nH]c(=O)n(-c4cccc(Cl)c4)c3n2)cc1OC,83.7*,48.4,95.5,0.1,-4.9
Cc1cc(NS(=O)(=O)c2ccc(NC(=O)Cc3cccs3)cc2)no1,1.6,5.4,107.0,-2.5,0.6
CN(C)S(=O)(=O)c1ccc(N2CCCC2)c(C(=O)NC(c2ccccc2)c2ccccc2)c1,x,x,x,x,-1.0
O=C1c2cccc3cccc(c23)C(=O)N1CCN1CCN(CC(O)COc2ccccc2)CC1 (centres undefined),x,x,x,x,5.0*
COc1cccc(N2CCN(c3ccc(S(=O)(=O)N4CCCC4)cc3)CC2)c1,x,x,x,x,-1.2
CCOC(=O)/C(N=Nc1ccc(F)cc1)=C(/O)c1ccc([N+](=O)[O-])cc1,x,x,x,x,-1.6
COc1ccc(-c2nc(Cn3c(SCc4cccc(F)c4)nc4ccncc43)c(C)o2)cc1OC,8.9,36.2,237.2*,12.5,-1.7
Cc1ccc(N2C(=O)[C@@H]3C(C(=O)C(c4ccccc4)c4ccccc4)=NN[C@@H]3C2=O)cc1,x,x,x,x,2.7
COc1ccc(C(C#N)C2(C)OCCO2)cc1OC (centres undefined),-6.1,-3.2,115.3,-7.1,-0.2
CCOC(=O)c1[nH]c2cc(OC)c(OC)cc2c1N,-3.5,6.4,93.7,-0.4,8.5*
CCN(CC)CCn1c2ccccc2c2cnc(N)c(C#N)c21,-1.9,-15.4,106.3,-0.6,-5.9
COc1cc(OC)nc(NC(C)=O)n1,-5.7,-4.6,111.1,-6.9,-1.1
O=c1[nH]c(CN2CCCCC2)nc2c1C1(CCCC1)Cc1ccccc1-2,1.9,-4.9,98.8,-2.4,x
CC(=C1C(=O)c2ccccc2C1=O)N1CCN(Cc2ccccc2)CC1,0.4,-1.9,714.1*[fluorescence artefact?],-1.7,-1.0
CCn1c2ccccc2c2nnc(SCC(=O)Nc3ccc4c(c3)OCO4)nc21,50.1*,30.6,102.3,2.0,-1.2
Cc1cc(-c2csc(N)n2)c(C)n1C,71.0*[fluorescence artefact?],83.3*[fluorescence artefact?],109.3,-13.1,-3.6
CCOC(=O)c1sc(NC(=O)CSc2nc3c(cc2C#N)CCCCCC3)c(C#N)c1C,25.4,37.0,365.9*[fluorescence artefact?],x,-1.6
CC(C)(C)c1csc(NC(=O)c2ccc3nccnc3c2)n1,8.9,-3.1,113.5,1.8,0.1
SMILES,ERa SRC1 inh,ERb coact inh,ERa coact pot,MRP resist rev,MRP-1 activ
CCn1c(SCC(=O)Nc2ccccc2OC)nnc1-c1cnccn1,13.7,4.0,115.6,-22.2,-3.8
CCOC(=O)c1c(C)oc2c1c(CN1CCN(C(=O)OCC)CC1)c(O)c1ccccc12,x,x,x,x,-3.7
COc1cccc2cc3c(=O)n(-c4ccccc4)nc-3oc12,99.2*[fluorescence artefact?],80.9*,5.8,1.0,-5.2
OC1(c2cccc(C(F)(F)F)c2)CCN(c2ncnc3c2[nH]c2ccc(F)cc23)CC1,8.1,16.2,109.7,-0.4,-6.1
CCN(CC(=O)NC1CCCC1)S(=O)(=O)c1ccc(C)cc1,94.9*[fluorescence artefact?],1.3,119.5,2.7,-0.5
CCOC(=O)c1sc(NC(=O)CSc2nc(C)cc(C)c2C#N)c(C#N)c1C,36.0,21.1,267.5*,-7.1,0.1
CS(=O)(=O)c1ccc2nc(NC(=O)CCC(=O)c3cccs3)sc2c1,67.7*,39.6,67.2,-20.9,-1.2
Cc1c2c(n3c(nc4ccccc43)c1C#N)N(Cc1ccccn1)CC2,-3.1,-1.4,122.6,14.9,x
CC(=C1C(=O)c2ccccc2C1=O)N1CCN(C/C=C/c2ccccc2)CC1,4.3,-1.2,93.2,15.0,-2.0
Cc1cc(NC(=O)c2ccccc2Cl)no1,-1.2,-4.7,102.2,24.0,-0.8
CC(=O)c1cc(-c2ccccc2)n(CC(=O)Nc2cccc(C)c2)c1C,x,x,x,x,-3.6
CC(C)c1ccccc1NC(=O)c1cnccn1,-0.4,-2.9,87.8,-0.7,-1.8
Oc1ccccc1-c1nc(N2CCN(Cc3ccccc3)CC2)c2ccccc2n1,-12.3,-2.5,236.6*[fluorescence artefact?],-16.7,-1.5
